Reference: PubChem BioAssay
Activity calls are given as the source filed them. Unless noted, the rule behind the calls is not given here.

Experiments:
[1] = HepG2 liver cancer cell viability effects, profiling panel, resazurin fluorescence, 24 h, PK04 Diversity Set (AID 1172); details: higher = more signal
[2] = basal S. cerevisiae growth modulation, no modifier, primary screen, OD600, strain BY4716, 24 h, basal condition (AID 1173); details: OD600, 24 h, higher = more signal, called active from +8 up or from −8 down
[3] = MM1S myeloma cell viability, profiling panel, resazurin fluorescence, basal, 24 h, PK04 Diversity Set (AID 1174); details: higher = more signal, called active from +8 up or from −8 down;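 note: MM1S multiple myeloma cell line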
[4] = target: Dihydroorotate dehydrogenase (quinone), mitochondrial (Plasmodium falciparum (isolate 3D7)) (UniProt Q08210); experiment: PfDHODH enzyme inhibitors, primary screen, biochemical, C-terminal His tag, absorbance 600 nm (AID 1175); details: DCIP absorbance 600 nm, higher = more signal, called active from +8 up or from −8 down;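 note: recombinant parasite enzyme with a five histidine tag at its C terminus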
Sequence of Dihydroorotate dehydrogenase (quinone), mitochondrial (Plasmodium falciparum (isolate 3D7)) (Q08210 whole entry, looked up): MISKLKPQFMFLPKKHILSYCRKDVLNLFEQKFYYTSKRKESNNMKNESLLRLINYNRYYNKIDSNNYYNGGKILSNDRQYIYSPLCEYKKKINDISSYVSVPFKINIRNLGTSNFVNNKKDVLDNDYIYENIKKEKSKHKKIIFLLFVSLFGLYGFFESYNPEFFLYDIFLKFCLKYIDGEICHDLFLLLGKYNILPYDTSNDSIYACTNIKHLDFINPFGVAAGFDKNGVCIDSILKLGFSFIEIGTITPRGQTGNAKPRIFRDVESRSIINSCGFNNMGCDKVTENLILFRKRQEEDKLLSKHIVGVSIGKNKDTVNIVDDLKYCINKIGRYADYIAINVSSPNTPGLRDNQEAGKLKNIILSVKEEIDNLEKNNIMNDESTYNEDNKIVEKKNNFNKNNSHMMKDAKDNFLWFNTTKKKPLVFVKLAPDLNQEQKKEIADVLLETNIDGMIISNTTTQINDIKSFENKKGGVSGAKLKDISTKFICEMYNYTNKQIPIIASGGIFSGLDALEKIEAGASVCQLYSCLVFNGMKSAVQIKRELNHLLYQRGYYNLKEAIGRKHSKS

[5] = P. aeruginosa biofilm formation inhibitors, primary screen, strain PAO1, LB-PBS medium, absorbance 600 nm (AID 1176); details: P. aeruginosa PAO1 growth/biofilm, A600, 12 h; higher = more signal
[6] = S. cerevisiae RM11-1a growth modifiers, primary screen, strain RM11-1a, OD600, basal, 24 h (AID 1177); details: OD600, 24 h, higher = more signal, called active from +8 up or from −8 down;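 note: cultures grown under basal conditions with no added stressor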
[7] = E. coli acrAB mutant growth effects, primary screen, E. coli filamentation inducers, strain DRC39, OD650, 24 h (AID 1178); details: higher = more signal, called active from +8 up or from −8 down;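 note: growth measured as culture turbidity by optical density at 650 nm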
[8] = E. coli acrAB mutant growth effects, primary screen, E. coli filamentation inducers, strain DRC39, OD650, 48 h (AID 1179);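 note: screen aims at cell division blockers that make cells filament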; details: E. coli DRC39 delta-acrAB growth, higher = more signal, called active from +8 up or from −8 down
[9] = RPMI8226 myeloma cell viability, profiling panel, resazurin fluorescence, basal, 24 h, PK04 Diversity Set (AID 1180); details: higher = more signal;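 note: RPMI8826 multiple myeloma cell line at 5000 cells per well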
[10] = target: E3 ubiquitin-protein ligase XIAP (Homo sapiens) (UniProt P98170); experiment: XIAP binders, primary screen, biophysical, small-molecule microarray, fluorescence 635 nm (AID 1181); details: small-molecule microarray binding, higher = more signal;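 note: score merges 667 nm emission and signal to noise over triplicate slides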
Sequence of E3 ubiquitin-protein ligase XIAP (Homo sapiens) (P98170 whole entry, looked up): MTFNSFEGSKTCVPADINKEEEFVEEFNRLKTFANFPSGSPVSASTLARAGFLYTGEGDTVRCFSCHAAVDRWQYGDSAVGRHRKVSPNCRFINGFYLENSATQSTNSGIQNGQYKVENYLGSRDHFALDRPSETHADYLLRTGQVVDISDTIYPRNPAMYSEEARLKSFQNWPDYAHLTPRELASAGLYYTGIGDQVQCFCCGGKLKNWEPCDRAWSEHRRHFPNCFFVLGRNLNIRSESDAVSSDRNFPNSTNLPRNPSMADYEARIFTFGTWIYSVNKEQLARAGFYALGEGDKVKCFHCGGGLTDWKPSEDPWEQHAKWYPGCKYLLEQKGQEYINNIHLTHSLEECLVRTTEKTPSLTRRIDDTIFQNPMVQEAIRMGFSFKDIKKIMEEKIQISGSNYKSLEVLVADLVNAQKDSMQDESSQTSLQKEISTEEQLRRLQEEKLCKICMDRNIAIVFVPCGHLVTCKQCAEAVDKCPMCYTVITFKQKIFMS

[11] = tested on: XIP peptide (Xip251-270) binding; experiment: small-molecule binders of XIP peptide, primary screen, biochemical, small-molecule microarray, fluorescence 635/667 nm, 0.1 µg/mL protein (AID 1182); details: fluorescent protein binding, 635 nm, higher = more signal, called active from +8 up or from −8 down
XIP peptide (Xip251-270) = experiment: small-molecule binders of XIP peptide, primary screen, biochemical, small-molecule microarray, fluorescence 635/667 nm, 0.5 µg/mL protein (AID 1183); details: small-molecule microarray binding, fluorescence 635 nm; higher = more signal
[12] = Plasmodium falciparum growth inhibition, primary screen, strain 3D7, DAPI fluorescence, 100 nL (AID 1184);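 note: parasites grown inside human red blood cells in medium with human serum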; details: P. falciparum 3D7 growth, 3 d, higher = more signal
[13] = target: Homeobox protein Hox-A13 (Mus musculus) (UniProt Q62424); experiment: inhibitors of HoxA13-DNA binding, primary screen, biochemical, fluorescence polarization, labeled oligonucleotide (AID 1185); details: 15 min, higher = more signal, called active from +8 up or from −8 down
Sequence of Homeobox protein Hox-A13 (Mus musculus) (Q62424 whole entry, looked up): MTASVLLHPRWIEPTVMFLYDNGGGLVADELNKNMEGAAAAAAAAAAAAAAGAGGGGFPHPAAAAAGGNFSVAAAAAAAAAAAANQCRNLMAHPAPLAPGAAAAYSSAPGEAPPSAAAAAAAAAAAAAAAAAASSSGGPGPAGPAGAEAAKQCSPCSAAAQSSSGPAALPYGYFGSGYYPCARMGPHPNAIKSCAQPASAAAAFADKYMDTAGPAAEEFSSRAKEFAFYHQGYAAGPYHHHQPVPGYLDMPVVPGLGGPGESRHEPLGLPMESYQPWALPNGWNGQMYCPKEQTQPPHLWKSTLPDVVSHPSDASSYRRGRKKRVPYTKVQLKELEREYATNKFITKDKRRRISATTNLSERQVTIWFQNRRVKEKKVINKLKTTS

[14] = inhibitors of hydroxyurea-induced Chk1 phosphorylation, primary screen, imaging, HeLa, phospho-Chk1 antibody, percent positive cells (AID 1186); details: hydroxyurea-induced phospho-Chk1 immunofluorescence imaging, higher = more signal
[15] = inhibitors of hydroxyurea-induced Chk1 phosphorylation, primary screen, imaging, HeLa, phospho-Chk1 nuclear intensity (AID 1187); details: hydroxyurea-induced phospho-Chk1 immunofluorescence imaging, higher = more signal

Structure (SMILES) | z-score [1] | z-score [2] | z-score [3] | composite z-score [4] | z-score [5] | z-score [6] | z-score [7] | z-score [8] | z-score [9] | composite z-score [10] | composite z-score [11] | composite z-score (XIP peptide (Xip251-270)) | z-score [12] | z-score [13] | z-score [14] | z-score [15]
COCCOC(=O)N1C(=O)[C@@]2(c3cc(C#CC4=CCCCC4)ccc31)[C@H](c1ccccc1OCCO)N1[C@H](c3ccccc3)[C@H](c3ccccc3)OC(=O)[C@H]1[C@@H]2C(=O)Nc1nc2ccccc2s1 | 0.322 | 0.357 (inactive) | -0.774 (inactive) | -0.291 (inactive) | 1.63 (inactive) | 1.12 (inactive) | -0.736 (inactive) | -0.3 (inactive) | -0.765 | 0.0304 | 0.469 (inactive) | 0.484 | -1.8 | 3.53 (inactive) | 0.325 (inactive) | 0.587 (inactive)
NC(=O)NCC#Cc1ccc2c(c1)[C@]1(C(=O)N2)[C@H](C(=O)NC[C@H](O)c2ccccc2)[C@H]2C(=O)O[C@H](c3ccccc3)[C@H](c3ccccc3)N2[C@@H]1c1ccc(OCCO)cc1 | 0.815 | 1.5 (inactive) | 0.449 (inactive) | -1.11 (inactive) | 1.72 (inactive) | 2.91 (inactive) | 0.615 (inactive) | 0.541 (inactive) | 1.3 | 0.11 | 0.869 (inactive) | 0.528 | -0.0803 | -2.75 (inactive) | 0.179 (inactive) | 0.446 (inactive)
COc1cc(OC)c(C(O)C2C=CC3C(=O)N(c4ccccc4)C(=O)C3N2Nc2ccccc2)cc1Br (stereo not given) | 0.222 | -11 (active) | -1.14 (inactive) | 0.593 (inactive) | 0.475 (inactive) | 0.378 (inactive) | -1.05 (inactive) | -0.163 (inactive) | -1.52 | 0.0967 | 1.02 (inactive) | 0.577 | 0.0461 | -3.38 (inactive) | -0.754 (inactive) | -0.747 (inactive)
Cc1ccc(S[C@]2(C(=O)NCC(F)(F)F)CC(=O)N(Cc3ccccc3C(F)(F)F)[C@@H]2c2ccc(CO)cc2I)cc1 | 0.719 | -3.66 (inactive) | -2.62 (inactive) | 0.196 (inactive) | -0.0623 (inactive) | -1.21 (inactive) | 0.506 (inactive) | 1.21 (inactive) | -1.15 | 0.531 | -0.485 (inactive) | -0.0347 | -0.115 | -2.45 (inactive) | 0.504 (inactive) | 1.27 (inactive)
Cc1ccccc1C(O)C1C=CC2C(=O)N(C)C(=O)C2N1N(c1ccccc1)c1ccccc1 (stereo not given) | -0.417 | 0.0882 (inactive) | -0.166 (inactive) | 0.0842 (inactive) | 0.53 (inactive) | 0.591 (inactive) | -0.209 (inactive) | -0.334 (inactive) | -0.0373 | 0.396 | -0.0728 (inactive) | 0.649 | 0.548 | -1.17 (inactive) | -0.274 (inactive) | -0.168 (inactive)
